Measured values as given in the supplement of paper PMC12669032.
Values without a mark were called inactive.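 The calls were made as follows: active = AUC reduced over 20% with Padj below 0.05 in at least 2 of 3 replicates; inactive = otherwise.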

Tests used:
Assay in all cases: growth AUC relative to DMSO control (median of replicates) (fraction); higher = more growth (less inhibition), active = hit call of the paper
Conditions in all cases: 20 µM; 24 h
[1] = tested on: Coprococcus comes
In short: (§1)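 Three biological replicates, each grown on a separate day, were combined as a median for every value. In each, a gut bacterial monoculture in mGAM started at OD600 0.05 and grew anaerobically at 37 °C with 20 µM compound (1% DMSO), with OD600 read hourly over 24 h. Area under the growth curve was normalised against the plate median of solvent-only wells, or against row and column medians on the industrial chemical plate, after the minimum OD was set to 0.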

[2] = tested on: Escherichia coli ED1a
In short: as §1

[3] = tested on: Escherichia coli IAI1
In short: as §1

[4] = tested on: Eubacterium rectale
In short: as §1

[5] = tested on: Fusobacterium nucleatum subsp. animalis
In short: as §1

[6] = tested on: Lactobacillus gasseri
In short: as §1

[7] = tested on: Lactobacillus paracasei
In short: as §1

[8] = tested on: Odoribacter splanchnicus
In short: as §1

[9] = tested on: Parabacteroides distasonis
In short: as §1

[10] = tested on: Parabacteroides merdae
In short: as §1

[11] = tested on: Roseburia intestinalis
In short: as §1

[12] = tested on: Streptococcus salivarius
In short: as §1

Row | Structure (SMILES) | growth AUC [1] | growth AUC [2] | growth AUC [3] | growth AUC [4] | growth AUC [5] | growth AUC [6] | growth AUC [7] | growth AUC [8] | growth AUC [9] | growth AUC [10] | growth AUC [11] | growth AUC [12]
1 | CCCN(CC1CC1)c1c([N+](=O)[O-])cc(C(F)(F)F)cc1[N+](=O)[O-] | 0.995 | 1.01 | 1.03 | 1 | 1.09 | 1.11 | 0.977 | 0.943 | 1.03 | 1.03 | 1.06 | 1.03
2 | CN(C)C1CSSSC1.O=C(O)C(=O)O | 0.99 | 0.985 | 1.02 | 1.7 | 1.05 | 1.03 | 0.972 | 0.962 | 1.04 | 1.02 | 1.2 | 0.994
3 | COc1cc(C)c(C(=O)c2c(OC)ccc(Br)c2C)c(OC)c1OC | 1.04 | 1.01 | 0.971 | 1.02 | 1.01 | 0.709 | 1.03 | 1.05 | 0.528 (active) | 1.01 | 0.989 | 1.01
4 | CCS(=O)(=O)c1nc2ccccn2c1S(=O)(=O)NC(=O)Nc1nc(OC)cc(OC)n1 | 1.04 | 0.99 | 1.01 | 0.999 | 0.977 | 0.88 | 1.01 | 1.05 | 1.02 | 1.02 | 1.01 | 1.03
5 | Cc1cc(Cl)ccc1O | 0.989 | 1 | 1.02 | 1.02 | 1.07 | 0.979 | 0.873 | 1.07 | 1.02 | 1.04 | 1.01 | 1.04
6 | CC(C)=NOCCOC(=O)[C@@H](C)Oc1ccc(Oc2cnc3cc(Cl)ccc3n2)cc1 | 0.94 | 1.01 | 1.01 | 0.957 | 0.864 | 1.04 | 0.974 | 0.931 | 0.983 | 0.955 | 1.05 | 0.966
7 | CNC(=O)O/N=C/C(C)(C)S(C)=O (stereo not drawn) | 0.987 | 0.993 | 1 | 1.08 | 0.996 | 1.01 | 1.01 | 0.955 | 1.02 | 1 | 0.994 | 1.01
8 | O=C(NC(=O)c1c(F)cccc1F)Nc1ccc(CO/N=C(\c2ccc(Cl)cc2)C2CC2)cc1 | 0.988 | 1 | 0.986 | 0.952 | 0.997 | 0.963 | 0.962 | 1.01 | 1.04 | 0.975 | 0.968 | 0.996
9 | Cc1nc(N(C)C)nc(OC(=O)N(C)C)c1C | 1.01 | 0.998 | 0.992 | 0.98 | 1 | 1.1 | 0.978 | 1.01 | 1.03 | 1.04 | 0.988 | 1
10 | COCC(=O)N(c1c(C)cccc1C)[C@H](C)C(=O)OC | 1.04 | 1.02 | 1.05 | 1.01 | 1.02 | 0.957 | 1 | 1.03 | 1.05 | 1.05 | 0.966 | 1.02
11 | COc1ccccc1N | 0.993 | 1 | 1 | 1.08 | 1.04 | 1.02 | 1.02 | 1.16 | 1.28 | 1.02 | 1.03 | 0.998
12 | CCSCc1ccccc1OC(=O)NC | 0.959 | 0.971 | 0.98 | 0.933 | 0.973 | 1.13 | 1.01 | 1.03 | 1.06 | 1.01 | 1.01 | 1.02
13 | COC(=O)C(C)Oc1ccc(Oc2ccc(Cl)cc2Cl)cc1 (stereo not drawn) | 0.97 | 0.99 | 0.993 | 1.12 | 0.953 | 1.06 | 0.999 | 1 | 0.973 | 0.96 | 0.984 | 0.984
14 | O=C(NC(=O)c1c(F)cccc1F)Nc1ccc(OC(F)(F)C(F)OC(F)(F)F)c(Cl)c1 (stereo not drawn) | 1 | 1.05 | 1 | 0.99 | 0.986 | 1.49 | 0.958 | 0.983 | 1.02 | 0.997 | 1.06 | 1.01
15 | CCC(C)c1cc([N+](=O)[O-])cc([N+](=O)[O-])c1OC(=O)C=C(C)C (stereo not drawn) | 0.945 | 0.968 | 0.973 | 0.978 | 0.802 | 0.762 | 0.955 | 0.515 (active) | 0.418 (active) | 0.902 | 0.948 | 0.872
16 | CC1(C)CC/C(=C\c2ccc(Cl)cc2)C1(O)Cn1cncn1 (stereo not drawn) | 0.974 | 0.999 | 0.98 | 0.986 | 0.97 | 0.935 | 0.955 | 1.04 | 0.964 | 0.967 | 1.02 | 0.993
17 | CC(=O)O.CCCCCCCCCCCCN=C(N)N | 1.02 | 1.02 | 1.02 | 1.04 | 1.04 | 0.794 | 1.02 | 1.02 | 0.933 | 0.996 | 0.805 | 1.03
18 | CCOP(=O)(OCC)OP(=O)(OCC)OCC | 0.976 | 0.982 | 1.02 | 1.19 | 1.02 | 0.954 | 0.961 | 0.986 | 0.946 | 0.919 | 0.969 | 1.03
19 | CCCN(CCCl)c1c([N+](=O)[O-])cc(C(F)(F)F)cc1[N+](=O)[O-] | 0.914 | 0.983 | 0.987 | 0.942 | 1.05 | 0.875 | 1.06 | 1.13 | 0.962 | 0.955 | 0.989 | 0.928
20 | O=C(O)c1cc(Oc2ccc(C(F)(F)F)cc2Cl)ccc1[N+](=O)[O-] | 0.967 | 0.992 | 0.948 | 1.06 | 0.957 | 0.95 | 0.966 | 1.03 | 0.896 | 0.971 | 0.963 | 0.987
21 | COc1cc(OC)nc(NC(=O)[N-]S(=O)(=O)c2ncccc2OCC(F)(F)F)n1.[Na+] | 0.957 | 0.993 | 0.982 | 1.04 | 1.08 | 0.9 | 1.04 | 0.932 | 1.03 | 0.974 | 1.01 | 0.885
22 | COC(=O)NCc1cc(/C(C)=N\OCc2cccc(C)n2)ccc1Cl | 1.05 | 0.979 | 0.995 | 1.08 | 0.934 | 0.893 | 0.969 | 1 | 0.772 | 0.947 | 1.01 | 0.974
23 | O=P(OC(CCl)CCl)(OC(CCl)CCl)OC(CCl)CCl | 0.89 | 1.01 | 1 | 1.07 | 1.11 | 0.905 | 1.03 | 0.613 | 0.5 (active) | 0.911 | 0.949 | 0.969
24 | CC1(C)[C@H](C(=O)O[C@H](C#N)c2cccc(Oc3ccccc3)c2)[C@@H]1C=C(Br)Br | 0.985 | 0.991 | 0.979 | 1.11 | 0.922 | 0.926 | 0.986 | 1.03 | 0.972 | 0.921 | 0.933 | 0.914
